PubChem BioAssay (NCI)
Several values for one entry are separate records, joined by “and”; a condition that tells them apart may be missing. Equal entries are not always repeated. About 83,000 compounds went through this panel and 20% of them were active in at least one assay; those are over-represented in the sample as a whole.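 The test compound was applied at a single concentration to cells in 96-well plates for 48 hours, and percent growth was recorded.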 Activity calls are given as the source filed them. Rule for the calls: active = growth percent below 10; inactive = the rest.

Test system: TK-10 renal
Assay: NCI-60 one-dose screen, 48 h (100 = growth as untreated, 0 = no growth, -100 = all killed)
Conditions: 10 µM unless noted

SMILES | growth
O=C1c2c(O)ccc(O)c2C(=O)c2c(NCCNC(=O)C(O)C(O)C(O)C(O)CO)ccc(NCCNC(=O)C(O)C(O)C(O)C(O)CO)c21 (stereo not given) | -82.4% [100 µM] (active) and -95.9% [100 µM] (active)
COc1cc(CC2c3cc(OC)c(OC)cc3CCN2C)c(Oc2cc3c(cc2OC)-c2c(O)c(OC)cc4c2C(C3)N(C)CC4)cc1OC (stereo not given) | -10.6% [100 µM] (active) and -93% [100 µM] (active)
C=C1C(=O)OC2/C=C(\CO)C(OC(C)=O)CC(O)/C(C)=C/C(OC(=O)C(C)CC)C12 (stereo not given) | -36.1% [100 µM] (active) and -92% [100 µM] (active)
CCCCOC(=O)C1CN2C(=NC1(C(F)(F)F)C(F)(F)F)Sc1ccccc12 (stereo not given) | 33.3% [100 µM] (inactive) and 71.4% [100 µM] (inactive)
COc1ccc(C2=C(N)c3ccccc3C2=O)cc1 | 79.7% [100 µM] (inactive) and -100% [100 µM] (active)
N#CC1=C(N)OC(c2cccc([N+](=O)[O-])c2)C1(C#N)C#N (stereo not given) | -66.6% [100 µM] (active) and -87.5% [100 µM] (active)
CC(C)=CCC/C(C)=C/CC/C(C)=C/CSc1ccc(Cl)cc1C(=O)O | -67.3% [100 µM] (active) and 28.4% [100 µM] (inactive)
CC(=O)OCC1=C(C)C[C@H]([C@@H](COC(C)=O)C2CCC3C4C[C@H]5O[C@]56CC=CC(=O)[C@]6(C)C4CC[C@@]32C)OC1=O (stereo not given in full) | -97.1% [50 µM] (active) and -100% [50 µM] (active)
ClC(Cl)(Cl)C1CCOC1n1nnc2ccccc21 (stereo not given) | 73% [100 µM] (inactive) and 16.8% [100 µM] (inactive)
O=C1C=C(Nc2ccc(S(=O)(=O)Nc3nccs3)cc2)c2ccccc2C1=O | 171% [100 µM] (inactive) and -86% [100 µM] (active)
CC(C)(C)O/N=C/c1cc(NC(=S)c2ccsc2)ccc1Cl | -90.2% [100 µM] (active) and -20.8% [100 µM] (active)
COc1cc(Nc2ccc3c(c2)CCC3)nc(OC)n1 | 53.3% [100 µM] (inactive) and -39.4% [100 µM] (active)
CCC/C(Cl)=N\OC(=O)Nc1ccc(F)cc1 | -100% [100 µM] (active)
CC(=O)Oc1ccc2ccc(=O)oc2c1OC(C)=O | 62.1% [100 µM] (inactive) and 17.8% [100 µM] (inactive)
NC(=O)c1[nH]cnc1/N=N/SCC(N)C(=O)O (stereo not given) | 9.64% [100 µM] (active) and 8.09% [100 µM] (active)
CCOC(=O)CCC(NC(=O)c1ccc(OCc2nc3cc(C(F)(F)F)ccc3nc2-c2ccccc2)cc1)C(=O)OCC (stereo not given) | 84.3% [100 µM] (inactive) and 14.7% [100 µM] (inactive)
Cc1cc(-c2nc3ccccc3s2)ccc1N | 35.5% [100 µM] (inactive) and 15.8% [100 µM] (inactive)
O=[N+]([O-])c1cccc(-c2ncnc(-c3cccc([N+](=O)[O-])c3)n2)c1 | 38.8% [100 µM] (inactive) and -100% [100 µM] (active)
CCCC(=O)Oc1c2ccsc2c(OC(=O)CCC)c2ccsc12 | -72.5% [100 µM] (active) and -100% [100 µM] (active)
COC(=O)c1ccc(CCc2cc(O)c(Br)cc2O)cc1 | -97.6% [100 µM] (active) and -100% [100 µM] (active)
CC#CC#C/C=C1\C=CC2(OC=CC2OC(C)=O)O1 (stereo not given) | -20.2% [100 µM] (active) and -81% [100 µM] (active)
CCOC(=O)CCCOc1cc(-c2ccccc2F)nc2cc3c(cc12)OCO3 | 58.8% [100 µM] (inactive) and 0% [100 µM] (active)
CN(C)CCNc1ccc(NCC[N+](C)(C)Cc2ccc([N+](=O)[O-])cc2)c2c1C(=O)c1ccccc1C2=O | 36.4% [25 µM] (inactive) and 2.65% [25 µM] (active)
N#Cc1cnn2c1n[n+]([O-])c1ccc(Cl)cc12 | 98.1% [100 µM] (inactive) and -100% [100 µM] (active)
Nc1nc(Nc2cc(F)c(Cl)c(F)c2)cc(=O)[nH]1 | 111% [100 µM] (inactive) and 27.1% [100 µM] (inactive)
